Our source for the Percent Effect values is ChEMBL document CHEMBL3988442, “University of Dundee, Small-Polar-MMV Screening Library” (2021).

For some of these results: Entries with a potency or affinity are not part of this list.

Set-up in all cases: scale not given: direction of the effect not stated beside the values
Assay [1] has as its target Protein translocase subunit SecA (Escherichia coli (strain K12)) (UniProt P10408). Nature of the assay: Assay to Identify E. coli SecA ATPase Inhibitors. It is filed as functional. Conditions: 30 µM.
For assay [2], the target named is T1, Ubiquitin-activating enzyme e1, putative (Leishmania donovani (strain BPK282A1)) (UniProt E9BSI1).
T1 sequence (whole entry): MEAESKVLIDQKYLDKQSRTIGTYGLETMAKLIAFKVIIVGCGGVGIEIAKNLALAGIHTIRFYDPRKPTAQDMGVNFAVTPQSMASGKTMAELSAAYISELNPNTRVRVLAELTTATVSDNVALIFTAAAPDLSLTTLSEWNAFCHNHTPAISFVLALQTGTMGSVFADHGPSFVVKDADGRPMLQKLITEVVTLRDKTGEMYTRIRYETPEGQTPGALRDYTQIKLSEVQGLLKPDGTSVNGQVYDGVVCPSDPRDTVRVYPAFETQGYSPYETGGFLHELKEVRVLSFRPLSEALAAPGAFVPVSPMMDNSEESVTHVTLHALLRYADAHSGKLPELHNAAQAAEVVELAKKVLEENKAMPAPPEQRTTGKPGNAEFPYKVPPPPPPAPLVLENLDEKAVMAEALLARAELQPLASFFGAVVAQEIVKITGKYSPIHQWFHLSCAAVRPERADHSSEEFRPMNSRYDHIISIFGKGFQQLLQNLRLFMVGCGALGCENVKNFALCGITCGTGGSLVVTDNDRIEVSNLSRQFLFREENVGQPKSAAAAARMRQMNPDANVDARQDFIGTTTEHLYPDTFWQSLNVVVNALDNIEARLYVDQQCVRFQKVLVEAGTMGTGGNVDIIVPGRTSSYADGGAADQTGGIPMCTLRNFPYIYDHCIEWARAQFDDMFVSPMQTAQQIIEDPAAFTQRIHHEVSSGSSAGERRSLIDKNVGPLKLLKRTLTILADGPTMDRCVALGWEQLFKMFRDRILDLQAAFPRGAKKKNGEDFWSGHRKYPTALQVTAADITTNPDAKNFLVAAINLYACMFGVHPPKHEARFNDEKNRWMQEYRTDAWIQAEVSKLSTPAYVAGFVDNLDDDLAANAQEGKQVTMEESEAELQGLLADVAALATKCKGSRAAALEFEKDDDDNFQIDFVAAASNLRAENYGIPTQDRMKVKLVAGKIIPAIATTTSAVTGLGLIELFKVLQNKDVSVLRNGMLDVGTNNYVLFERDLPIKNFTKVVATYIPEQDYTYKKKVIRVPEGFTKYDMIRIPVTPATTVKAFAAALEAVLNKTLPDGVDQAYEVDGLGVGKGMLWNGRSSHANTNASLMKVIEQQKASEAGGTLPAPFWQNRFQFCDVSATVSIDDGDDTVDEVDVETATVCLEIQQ
Briefly: Leishmania donovani Ubiquitin Activating Enzyme (LdE1). It is filed as functional. The settings on record: 30 µM.

In assay [3] the target is AMP-activated protein kinase, AMPK (Homo sapiens) (UniProt P54646+O43741+P54619+Q9UGJ0+Q9Y478+Q13131+Q9UGI9). Briefly: AMP-dependent Kinase enzyme assay. An in vitro enzyme assay that detects ADP turnover that is directly proportional to AMPK activity. This uses naive AMPK that is activated during the assay with MK-8722. It is filed as functional. The settings on record: 30 µM.

Assay [4] addresses Sialic acid-binding Ig-like lectin 9 (Homo sapiens) (UniProt Q9Y336). Briefly: Hs-Siglec9 ALPHAscreen SOP 20170721. Conditions: 10 µM. For orientation: Bead proximity is the source of the signal in Alpha formats.
For assay [5], the system named is Trypanosoma cruzi. Briefly: Trypanosoma cruzi phosphomannomutase and mannose-1-phosphate guanylyltransferase assay. It is filed as functional. The settings on record: 10 µM.
Assay [6] concerns the target T2, Arginase-2, mitochondrial (Homo sapiens) (UniProt P78540).
T2 sequence (whole entry): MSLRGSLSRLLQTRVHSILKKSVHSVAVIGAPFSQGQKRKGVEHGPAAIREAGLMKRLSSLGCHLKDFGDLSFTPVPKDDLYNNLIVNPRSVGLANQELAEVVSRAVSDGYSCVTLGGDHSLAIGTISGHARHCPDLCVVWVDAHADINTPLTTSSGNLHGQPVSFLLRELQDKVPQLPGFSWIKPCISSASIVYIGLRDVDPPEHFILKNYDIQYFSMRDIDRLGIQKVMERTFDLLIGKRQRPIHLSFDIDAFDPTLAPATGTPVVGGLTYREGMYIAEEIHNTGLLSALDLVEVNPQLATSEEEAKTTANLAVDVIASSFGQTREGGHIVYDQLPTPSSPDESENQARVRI
Briefly: in vitro enzyme assay to detect the production of urea directly proportional to the activity of Arginase II. Further: in the data most compounds retested in dose-response had high values. It is filed as functional. The settings on record: 33.3 µM.

In assay [7] the target is T3, Proteasome subunit beta (Trypanosoma cruzi) (UniProt O96673).
T3 sequence (whole entry): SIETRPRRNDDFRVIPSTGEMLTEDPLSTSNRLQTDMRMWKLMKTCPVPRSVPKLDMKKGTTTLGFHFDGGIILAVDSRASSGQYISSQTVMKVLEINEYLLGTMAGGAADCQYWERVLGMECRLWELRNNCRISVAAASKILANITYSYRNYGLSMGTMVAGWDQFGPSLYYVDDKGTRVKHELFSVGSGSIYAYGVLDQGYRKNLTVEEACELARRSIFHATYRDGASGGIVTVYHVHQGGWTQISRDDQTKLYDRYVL
Nature of the assay: Trypanosoma cruzi proteasome chymotrypsin-like activity (TcProtChymo) assay. Further: in the data most compounds retested in dose-response had high values. Conditions: 9.37 µM. It is filed as functional.

The species named for assay [8] is Homo sapiens. Nature of the assay: To identify inhibition of the IFN signalling (Jak-Stat) pathway via expression of an eGFP reporter gene under the control of an IFN-stimulated response element (ISRE) containing MxA promoter. It is filed as functional. Conditions: 30 µM. Background: Reporter assays use an easily measured gene product as a stand-in for the process of interest.

Assay [9] addresses T4, Tyrosyl-tRNA synthetase, putative (Trypanosoma cruzi (strain CL Brener)) (UniProt Q4DSP6).
T4 sequence (whole entry): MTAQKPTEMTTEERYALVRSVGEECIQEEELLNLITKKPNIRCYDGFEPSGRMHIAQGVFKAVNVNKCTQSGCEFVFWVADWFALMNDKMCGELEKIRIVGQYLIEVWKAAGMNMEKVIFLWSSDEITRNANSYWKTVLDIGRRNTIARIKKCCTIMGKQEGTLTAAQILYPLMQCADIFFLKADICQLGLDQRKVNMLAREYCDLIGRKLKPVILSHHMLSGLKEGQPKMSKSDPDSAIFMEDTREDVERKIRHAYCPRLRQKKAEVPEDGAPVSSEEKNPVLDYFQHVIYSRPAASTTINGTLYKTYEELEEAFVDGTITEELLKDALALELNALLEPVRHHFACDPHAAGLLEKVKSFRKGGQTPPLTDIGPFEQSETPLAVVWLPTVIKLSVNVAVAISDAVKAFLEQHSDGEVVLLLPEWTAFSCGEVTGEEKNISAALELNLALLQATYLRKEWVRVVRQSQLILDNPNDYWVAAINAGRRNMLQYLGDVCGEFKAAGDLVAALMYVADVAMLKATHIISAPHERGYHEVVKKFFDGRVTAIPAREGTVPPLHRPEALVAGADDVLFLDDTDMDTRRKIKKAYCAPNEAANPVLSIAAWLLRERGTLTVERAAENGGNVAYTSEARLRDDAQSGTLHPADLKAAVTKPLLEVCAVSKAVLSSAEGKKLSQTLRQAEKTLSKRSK
Briefly: Trypanosoma cruzi tyrosyl tRNA synthetase (TcYRS) _High Tyrosine SOP. Further: in the data most compounds retested in dose-response had high values. It is filed as functional. Conditions: 30 µM.

The target of assay [10] is T4, Tyrosyl-tRNA synthetase, putative (Trypanosoma cruzi (strain CL Brener)). Nature of the assay: Trypanosoma cruzi tyrosyl tRNA synthetase (TcYRS) SOP. It is filed as functional. The settings on record: 30 µM.
Assay [11] has as its target Chromo domain-containing protein 1 (Saccharomyces cerevisiae (strain ATCC 204508 / S288c) (Baker's yeast)) (UniProt P32657). Nature of the assay: ScCHD-1 Enzyme Inhibition Assay. Further: in the data most compounds retested in dose-response had high values. Conditions: 30 µM. It is filed as functional.

Chain of Chromo domain-containing protein 1 (Saccharomyces cerevisiae (strain ATCC 204508 / S288c) (Baker's yeast)) (P32657 whole entry, the tested form may be a part): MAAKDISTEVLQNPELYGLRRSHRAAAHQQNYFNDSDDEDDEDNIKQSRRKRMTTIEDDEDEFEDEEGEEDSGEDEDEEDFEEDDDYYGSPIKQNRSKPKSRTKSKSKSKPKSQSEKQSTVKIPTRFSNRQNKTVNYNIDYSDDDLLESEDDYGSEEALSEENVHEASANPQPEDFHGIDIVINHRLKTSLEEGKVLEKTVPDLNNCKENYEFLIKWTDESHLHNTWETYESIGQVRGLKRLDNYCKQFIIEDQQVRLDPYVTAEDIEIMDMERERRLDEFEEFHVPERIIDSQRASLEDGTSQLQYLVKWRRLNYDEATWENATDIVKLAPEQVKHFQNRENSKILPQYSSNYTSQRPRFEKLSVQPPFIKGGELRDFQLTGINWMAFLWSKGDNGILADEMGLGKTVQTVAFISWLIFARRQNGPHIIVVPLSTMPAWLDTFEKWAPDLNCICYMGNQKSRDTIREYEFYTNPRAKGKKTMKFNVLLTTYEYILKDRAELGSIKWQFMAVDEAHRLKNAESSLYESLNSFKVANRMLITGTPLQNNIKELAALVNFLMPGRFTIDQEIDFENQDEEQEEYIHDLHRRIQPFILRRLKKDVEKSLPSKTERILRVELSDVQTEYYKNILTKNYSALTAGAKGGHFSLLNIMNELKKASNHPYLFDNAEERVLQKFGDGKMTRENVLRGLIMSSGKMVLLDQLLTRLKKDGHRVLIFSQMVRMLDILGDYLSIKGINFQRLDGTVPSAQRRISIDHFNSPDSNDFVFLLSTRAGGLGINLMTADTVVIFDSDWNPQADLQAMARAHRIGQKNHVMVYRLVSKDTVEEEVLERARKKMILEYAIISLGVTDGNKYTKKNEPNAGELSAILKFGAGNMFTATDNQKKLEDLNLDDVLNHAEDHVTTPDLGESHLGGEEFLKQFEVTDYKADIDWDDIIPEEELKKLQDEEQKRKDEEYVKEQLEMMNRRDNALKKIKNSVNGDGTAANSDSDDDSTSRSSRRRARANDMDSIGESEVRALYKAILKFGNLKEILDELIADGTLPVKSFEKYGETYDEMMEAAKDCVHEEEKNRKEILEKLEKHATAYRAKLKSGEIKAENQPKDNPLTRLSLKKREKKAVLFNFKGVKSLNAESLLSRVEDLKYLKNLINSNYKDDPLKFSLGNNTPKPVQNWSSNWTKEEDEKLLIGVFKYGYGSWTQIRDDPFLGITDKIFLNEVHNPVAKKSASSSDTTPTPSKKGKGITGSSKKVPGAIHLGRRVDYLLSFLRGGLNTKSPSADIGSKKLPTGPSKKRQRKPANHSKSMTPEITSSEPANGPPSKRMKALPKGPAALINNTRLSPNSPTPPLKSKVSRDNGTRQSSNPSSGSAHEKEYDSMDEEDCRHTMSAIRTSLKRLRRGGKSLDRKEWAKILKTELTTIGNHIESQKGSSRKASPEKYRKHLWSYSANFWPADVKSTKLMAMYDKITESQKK
Chain of Protein translocase subunit SecA (Escherichia coli (strain K12)) (P10408 whole entry): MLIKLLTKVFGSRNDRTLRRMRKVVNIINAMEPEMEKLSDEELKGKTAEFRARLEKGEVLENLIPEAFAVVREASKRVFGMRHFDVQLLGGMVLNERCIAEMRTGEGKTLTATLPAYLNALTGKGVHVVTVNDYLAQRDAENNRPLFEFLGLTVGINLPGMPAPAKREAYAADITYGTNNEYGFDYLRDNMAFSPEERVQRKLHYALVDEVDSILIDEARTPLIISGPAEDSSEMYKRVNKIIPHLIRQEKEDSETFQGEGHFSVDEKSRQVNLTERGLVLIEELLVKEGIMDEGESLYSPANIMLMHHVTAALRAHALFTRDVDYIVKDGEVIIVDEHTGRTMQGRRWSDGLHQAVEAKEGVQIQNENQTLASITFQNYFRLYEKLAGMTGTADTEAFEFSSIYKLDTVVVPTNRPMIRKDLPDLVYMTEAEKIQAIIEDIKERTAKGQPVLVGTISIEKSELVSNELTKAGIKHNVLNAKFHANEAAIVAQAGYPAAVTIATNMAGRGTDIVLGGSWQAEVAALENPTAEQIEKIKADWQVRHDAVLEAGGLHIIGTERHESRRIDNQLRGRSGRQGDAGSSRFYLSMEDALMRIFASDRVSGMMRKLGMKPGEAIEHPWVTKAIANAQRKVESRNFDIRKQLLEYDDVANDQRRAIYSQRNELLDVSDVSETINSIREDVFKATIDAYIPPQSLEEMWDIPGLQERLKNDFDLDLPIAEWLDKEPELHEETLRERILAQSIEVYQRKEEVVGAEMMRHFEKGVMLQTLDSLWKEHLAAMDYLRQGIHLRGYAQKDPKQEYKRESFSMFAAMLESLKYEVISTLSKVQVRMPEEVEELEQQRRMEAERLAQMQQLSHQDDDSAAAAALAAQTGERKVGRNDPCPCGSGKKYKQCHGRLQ
Chain of Sialic acid-binding Ig-like lectin 9 (Homo sapiens) (Q9Y336 whole entry): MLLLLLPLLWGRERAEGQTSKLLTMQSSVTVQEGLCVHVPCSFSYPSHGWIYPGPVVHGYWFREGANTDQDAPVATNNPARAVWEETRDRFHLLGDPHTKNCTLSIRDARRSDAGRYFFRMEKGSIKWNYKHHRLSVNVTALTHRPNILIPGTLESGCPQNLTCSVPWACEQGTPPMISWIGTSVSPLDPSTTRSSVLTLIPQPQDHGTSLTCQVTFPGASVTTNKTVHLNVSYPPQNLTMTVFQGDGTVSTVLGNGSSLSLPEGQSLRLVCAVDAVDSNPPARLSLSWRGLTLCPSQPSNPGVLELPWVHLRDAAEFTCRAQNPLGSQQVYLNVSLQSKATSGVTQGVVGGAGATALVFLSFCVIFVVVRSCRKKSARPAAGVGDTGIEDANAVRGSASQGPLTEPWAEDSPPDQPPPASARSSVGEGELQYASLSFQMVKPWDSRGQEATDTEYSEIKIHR

Turning to `COc1ccnc(N2CCN(C(=O)c3csc(C4CC4)n3)CC2)n1`, the Percent Effect in assay [1] is -4.82%; in assay [2] it was 2.7%; in assay [3], 2.76%; in [4] it was -1.98%; in assay [5], -2.05%; in assay [6], 4.22%. For the same compound, the Percent Effect in assay [7] is -0.601%; in assay [8], 0.351%; in assay [9], 0%; in assay [10] it was 8.64%; in [11], -4.46%.

With `O=C(NCCO)Nc1cccc(Cl)c1SC(F)F`, the Percent Effect is -7.96% in assay [1]; -1.39% in [2]; 0.408% in [3]; 20.6% in [4]; -3.01% in [5]; 0.883% in [6]. The Percent Effect was 13.9% in assay [7]; 28.9% in assay [8]; -5.26% in assay [9]; -15.4% in [10]; -1.91% in assay [11].

For `COc1ccc(C2CCCN2C(=O)NCCNc2ncccn2)cc1` (stereo unspecified), the Percent Effect in assay [1] is 0.96%; in assay [2] it was 2.74%; in [3], -8.6%; in [4], -2.28%; in assay [5], -7.83%; in assay [6], 6.36%. For the same compound, the Percent Effect in assay [7] is 19.3%; in assay [8], 16.6%; in assay [9], 5.38%; in assay [10] it was 12.5%; in assay [11], -6.8%.

As for `CN(C)C(=O)CN1CCCCC1c1nc(N)ncc1-c1ccccc1` (stereo unspecified), the Percent Effect in assay [1] was -1.46%; in assay [2], 2.67%; in assay [3], 10.4%; in assay [4] it was 1.52%; in [5] it was -2.95%; in assay [6] it was 2.1%. For the same compound, the Percent Effect in assay [7] was 2.56%; in [8] it was -0.722%; in [9] it was 4.25%; in assay [10] it was 6.41%; in [11], -5.48%.

Consider `Cn1cnc2c1CCN(Cc1nc(Cc3ccccc3)no1)C2`, for which the Percent Effect in [1] is -2.4%; in assay [2], -7.89%; in [3], -7.72%; in assay [4] it was -0.869%; in assay [5], 3.27%; in assay [6], 4.68%. Besides, the Percent Effect in assay [7] is -0.931%; in [8] it was 1.02%; in [9], 11.3%; in [10] it was 6.17%; in assay [11] it was 3.08%.

As to `O=C(C1CCOCC1)N1CCc2ncnc(-c3ccc(F)cc3)c2CC1`, the Percent Effect in assay [1] was -1.29%; in assay [2] it was 2.67%; in assay [3], 4.73%; in assay [4], 2.72%; in assay [5] it was -1.35%; in assay [6], -2.33%. The Percent Effect is 8.89% in assay [7]; -4.53% in assay [8]; 0% in assay [9]; -2.5% in assay [10]; -3.02% in assay [11].

`Fc1cnc(N2C[C@H]3CCC[C@@]3(COc3ccccn3)C2)nc1`: the Percent Effect in assay [1] was -1.64%; in [2] it was 1.33%; in [3], 6.16%; in assay [4], 4.78%; in [5] it was -3.93%; in assay [6], -1.94%. The Percent Effect in assay [7] is 10.5%; in assay [8], -10.5%; in assay [9] it was 5.29%; in [10] it was 2.56%; in [11] it was -5.06%.

For the compound `c1ccc2sc(CN3CCOC(Cn4cncn4)C3)nc2c1` (stereo unspecified), the Percent Effect is -1.57% in [1]; -8.11% in [2]; -9.39% in [3]; -1.81% in assay [4]; -6.51% in assay [5]; 0.401% in [6]. For the same compound, the Percent Effect in assay [7] is -4.68%; in assay [8], 42.5%; in assay [9] it was 1.48%; in [10], -6.17%; in [11], 4.42%.

On to `CCN(CCn1cccn1)Cc1nc(-c2ccccc2F)oc1C`, for which the Percent Effect was -1.08% in [1]; -6.94% in [2]; -5.26% in assay [3]; -5.94% in assay [4]; -0.68% in [5]; -0.883% in [6]. Further, the Percent Effect came to 5.61% in [7]; 7.62% in [8]; 1.05% in assay [9]; 0% in assay [10]; 2.51% in [11].

Turning to `O=C(c1ccnnc1)N1C[C@H]2CCC[C@@]2(COCC2CCOCC2)C1`, the Percent Effect in assay [1] was -1.23%; in [2], -16.2%; in assay [3], 2.91%; in assay [4] it was 1.16%; in assay [5] it was 7.72%; in assay [6], -2.87%. The Percent Effect in assay [7] is 9.04%; in assay [8], -6.27%; in assay [9], -1.08%; in assay [10] it was 5.13%; in assay [11] it was 0.739%.

Take `O=C(O)c1cc2c(nc1O)CC(c1cccs1)CC2=O` (stereo unspecified): the Percent Effect in assay [1] was -5.09%; in assay [2], 17.3%; in [3], -2.58%; in assay [4] it was -0.782%; in assay [5] it was -5.5%; in [6], -2.64%. Further, the Percent Effect was 15.9% in assay [7]; -5.05% in [8]; 2.12% in assay [9]; -20.5% in assay [10]; -9.66% in assay [11].
